From PubChem
Shown are actives, neighbours in structure and some others; about 6% of the full set was active somewhere.
Sfp PPTase inh = qHTS Assay for Inhibitors of Bacillus subtilis Sfp phosphopantetheinyl transferase (PPTase) | Biochemical Sfp PPTase activity, qHTS | AID 1490, 2009 | hit rate 3.5% among 310,000 | Potency, µM, for inactives: largest response in the series, negative = inhibition, actives largely listed as inhibitors;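 also: the enzyme is Sfp with the accession as filed and its product quenches rhodamine fluorescence; 0% = enzyme reaction without inhibitor and -100% = no enzyme wells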
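Fluorescence-quenching assay with 15 nM Sfp, 5 uM rhodamine-CoA and 12.5 uM BHQ-2-labelled ybbR peptide in pH 7.6 Hepes/MgCl2 buffer. Enzyme was pre-incubated with compound for 15 min at room temperature. Rate was taken from the 30-min fluorescence change (525/598 nm).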
Tau ThT inhib = qHTS for Inhibitors of Tau Fibril Formation, Thioflavin T Binding; recombinant tau K18 P301L, heparin-induced fibrillization, ThT fluorescence; Microtubule-associated protein tau (Homo sapiens), P10636; AID 1460, 2008; Potency, µM (titrated, usually from 57.4 µM), inactives show at the highest dose activity, negative = inhibition, hits mostly inhibitors; hit rate 2.1% among 270,000; also: nearly all actives have a fitted effect of over 55% in size
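In this qHTS, human K18 P301L tau is incubated with compound and heparin for 6 hr at 37 C, and Thioflavin T fluorescence then reports fibril load.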
PLK1 PBD block = qHTS for Inhibitors of PLK1-PDB (polo-like kinase 1 - polo-box domain): Primary Screen | Serine/threonine-protein kinase PLK1 (Homo sapiens), P53350 | Plk1 PBD binding of FITC phosphopeptide, fluorescence polarization | Potency, µM, inactives show max response, negative = inhibition, usual class: inhibitors | hit rate 2.8% among 360,000 | AID 720504, 2013; also: series mostly up to about 57 µM; nearly all actives have a fitted effect of over 65% in size
Target sequence (P53350 whole entry, looked up, the tested form may be a part): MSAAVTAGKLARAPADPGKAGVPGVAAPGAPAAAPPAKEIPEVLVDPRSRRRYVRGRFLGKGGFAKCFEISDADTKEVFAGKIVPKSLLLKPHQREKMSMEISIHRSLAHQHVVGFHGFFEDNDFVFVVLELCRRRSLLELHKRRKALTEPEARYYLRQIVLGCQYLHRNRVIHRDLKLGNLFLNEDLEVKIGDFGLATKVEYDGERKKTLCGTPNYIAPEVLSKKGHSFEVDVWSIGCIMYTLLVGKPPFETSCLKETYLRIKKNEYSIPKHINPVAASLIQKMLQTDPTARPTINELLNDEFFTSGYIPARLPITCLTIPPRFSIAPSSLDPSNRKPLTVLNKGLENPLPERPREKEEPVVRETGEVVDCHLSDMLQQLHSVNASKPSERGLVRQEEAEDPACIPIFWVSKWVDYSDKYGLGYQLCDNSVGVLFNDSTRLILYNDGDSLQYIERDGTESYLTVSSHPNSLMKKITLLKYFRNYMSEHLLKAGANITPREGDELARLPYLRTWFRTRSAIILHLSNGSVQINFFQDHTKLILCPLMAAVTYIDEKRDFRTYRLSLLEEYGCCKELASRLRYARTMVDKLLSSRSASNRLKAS
Tau fluor counter = Counterscreen qHTS for Inhibitors of Tau Fibril Formation, Fluorescence Polarization; tau K18 P301L (four-repeat tau fragment) Alexa594 fluorescence, heparin fibrillization; Potency, µM (doses to about 57.7 µM), inactives show at the highest dose activity change, negative = decrease; hit rate 0.93% among 280,000; AID 1463, 2008; also: nearly all actives have a fitted effect of over 55% in size
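Human K18 P301L tau (15 uM unlabeled plus 0.24 uM Alexa 594-labeled, final) in 100 mM sodium acetate pH 7 was mixed with compound and 20 uM heparin and incubated 6 hr at 37 C.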
Tau fibril FP = qHTS for Inhibitors of Tau Fibril Formation, Fluorescence Polarization. Microtubule-associated protein tau (Homo sapiens), P10636. K18 P301L tau heparin fibrillization, Alexa594 FP, 6 h. Potency, µM (doses to about 57.7 µM), for the others: at the top dose activity, negative = inhibition, most hits filed as inhibitors. hit rate 0.39% among 280,000. AID 1468, 2008; also: nearly all actives have a fitted effect of over 55% in size
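Compound effects on tau fibrillization are measured by Alexa 594 fluorescence polarization (ex 555, em 632 nm). K18 P301L tau is used at 15 uM with 0.24 uM labeled tracer, and 20 uM heparin induces aggregation over 6 hr at 37 C.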
VDR inhibitor = Inhibitors of the vitamin D receptor (VDR): qHTS. Vitamin D3 receptor (Homo sapiens), P11473. VDR-SRC2-3 peptide fluorescence polarization, 2 h. Potency, µM, inactives show max response, negative = inhibition, usual class: inhibitors. hit rate 0.93% among 400,000
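VDR–SRC2-3 interaction, FP format. Cmpds 23 nl via pintool, brief spin, 2 h ambient incubation.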
An asterisk follows results filed as active; ? = inconclusive; / = no result given; ! = repeats disagree; [ ] = dose if it differs, or a comment. Calls follow the shape of the dose curve; as a rule, active = well fitted curve in the direction sought with a large enough effect; inconclusive = small, poorly fitted or top-dose-only effect, or another doubt; inactive = no such curve, though single readings can be large; an effect the other way counts as inactive or inconclusive. Unless noted, % is scaled to controls: 0 for no effect and ±100 for the full control effect; potency is read from the fitted curve at half-maximal effect.

SMILES	Sfp PPTase inh	Tau ThT inhib	PLK1 PBD block	Tau fluor counter	Tau fibril FP	VDR inhibitor
CCCNC(=O)OC[C@H]1O[C@@H](CCO/N=C\[C@@H](NS(=O)(=O)c2ccc(C)cc2)[C@H](C)/C=C\CC(=O)OC)C=C[C@@H]1Oc1ccc(OC)cc1	?	-3%[11.5 µM]	/	-8%[11.6 µM]	2%[11.6 µM]	/
C/C(=N\Nc1ccc(C(=O)O)cc1)c1ccc(Br)cc1	-27%	?	-26%	-22%	?	-18%
CCOc1cc(/C=N/Nc2ccc(S(=O)(=O)Nc3ccccc3C(=O)O)cc2[N+](=O)[O-])cc(Cl)c1O	/	/	7.5µM*	/	/	/
O=C(Nc1ccccc1)C1C2/C=C\CCCCC21 (stereo not drawn)	20%	-5%	27µM*	-10%	-4%	-12%
C(=N\Nc1nc2ccccc2[nH]1)/c1ccncc1	5%	?	-17%	-22%	?	8%
Cc1cc(C)cc(NC(=O)c2nccnc2C(=O)O)c1	?	?	-14%	-6%	-1%	-18%
CC(=O)Nc1ccc(NC2=C/C(=N/S(=O)(=O)c3cccs3)c3ccccc3C2=O)cc1	-7%	?	-10%	5µM*[quencher]	?	-11%
Cc1ccc(C(=O)N2CCN(c3ccc(NC(=O)COc4ccccc4C)cc3)CC2)cc1	-18%	?	-2%	-21%	4%	-3%
O=C(c1ccncc1)N1CCC2(CCCN(Cc3ccncc3)C2)CC1	-7%	/	/	/	/	0%
CCc1ccc(Nc2ccc(C(N)=O)cc2[N+](=O)[O-])cc1	-3%	13µM*	-22%	?	12%	10%
CCOC(=O)c1ccc(NC(=S)N2CCSC2c2ccc(OC)cc2)cc1 (stereo not drawn)	-1%	?	-15%	?	25µM*	-3%
COc1ccc(C2=CCN3CCCCC3C2)c(-c2ccc(OC)c(OC)c2)c1 (stereo not drawn)	/	/	5%	/	/	-16%
COc1ccccc1C(=O)N/C(=C\c1cn(C)c2ccccc12)C(=O)NCCCN1CCOCC1	-11%	/	-2%	/	/	9%
O=C(O)c1cccc(-n2cccc2/C=C2/NC(=O)N(c3cccc(Cl)c3)C2=O)c1	45µM*	/	?	-9%	3%	4%
C=C(C)COc1ccc(-c2[nH]ncc2Oc2cccc(OC)c2)c(O)c1	9%	-15%	4%	8.9µM*[quencher]	?	6%
N#CC1=C(N)SC(N)=C(C#N)C1c1ccc([N+](=O)[O-])cc1	5µM*	20µM*	9.5µM*	?	-12%	79µM*
COc1ccc(NC(=S)Nc2ccc(N)c([N+](=O)[O-])c2)cc1	?	16µM*	?	?	3%	-1%
Cn1c(SCC(=O)NC(c2ccccc2)c2ccccc2)nnc1-c1cccs1	-3%	-12%	27µM*	-4%	11%	?
Nc1ccc2oc(Cc3ccc(Cl)cc3)nc2c1	/	22µM*	/	?	?	79µM*
CCOc1ccc(C(C)=O)cc1N1C(=O)C2C(C1=O)C1C=CC2C12CC2 (stereo not drawn)	7%	-6%	-4%	-3%	-9%	-6%
CCOc1ccccc1CNc1ccc2cc(S(=O)(=O)N3CCC(C)CC3)ccc2n1	/	3%	/	-27%	-4%	16%
COC(=O)c1ccc(C2/C(=C(/O)c3ccc(OC)cc3)C(=O)C(=O)N2Cc2ccco2)cc1 (stereo not drawn)	22µM*	?	-9%	-13%	-11%	-7%
CCc1ccc(NC(=O)c2ccc3c(c2)C(=O)N(Cc2ccco2)C3=O)cc1	40µM*	?	-25%	-17%	10%	?
O=C(CN1C(=O)/C(=C/c2ccc(Cl)cc2)SC1=S)NC1C=CS(=O)(=O)C1 (stereo not drawn)	40µM*	/	-18%	/	/	-7%
O=C(CSc1cn(CCNC(=O)c2cccc(C(F)(F)F)c2)c2ccccc12)Nc1ccc2c(c1)OCCO2	/	-11%	/	?	?	7%
CCCCN1C(=O)CCC(C(=O)O)C1c1ccc([N+](=O)[O-])cc1 (stereo not drawn)	-6%	/	-6%	/	/	-7%
